In PubChem BioAssay (NCI):
Several values for one entry are separate records, joined by “and”; a condition that tells them apart may be missing. Identical values can stand only once. About 83,000 compounds went through this panel and 20% of them were active in at least one assay; those are over-represented in the sample as a whole.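 In brief: 96-well plates, 48 h treatment, single concentration, percent growth endpoint.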 Activity calls are given as the source filed them. The calls were made as follows: active = growth percent below 10; inactive = the rest.

test system: MDA-MB-468 breast; test: NCI-60 one-dose screen, 48 h (100 = growth as untreated, 0 = no growth, -100 = all killed); conditions: 10 µM unless noted

| SMILES | growth |
| --- | --- |
| O=C(Cc1ccccc1)c1ccccc1 | 106% (inactive) |
| C[C@]12CC[C@H]3[C@@H](CC=C4c5nc(N)sc5CC[C@@]43C)[C@@H]1CC[C@@H]2O | 91.2% (inactive) |
| O=C1NC(=O)C(=Cc2ccccc2)C(=O)N1 | 96.4% (inactive) and 115% (inactive) |
| COc1ccc(-c2ccc(OC)c(OC)c2OC)cc1 | -20.7% (active) |
| CN(C)c1ccc(N)cc1 | 98% (inactive) and 5.01% (active) |
| O[C@H](CN1CC1)[C@@H](O)CN1CC1 | 9.35% (active) |
| CCOc1ccc(/C=C/[N+](=O)[O-])cc1 | 35.4% (inactive) |
| CCCCCN(CCCCC)CC(O)c1cc(Cl)ccc1OC (stereo unspecified) | 57.7% (inactive) |
| C[C@]12CC[C@@H]3c4ccc(Oc5nc(N6CC6)nc(N6CC6)n5)cc4CC[C@H]3[C@@H]1CCC2=O | 30.4% (inactive) |
| O=[N+]([O-])c1cc(I)cc([N+](=O)[O-])c1 | 88.2% (inactive) |
| O=[N+]([O-])c1cc(Cl)c(Cl)cc1Cl | 102% (inactive) and 104% (inactive) |
| COc1ccc(N(CC(=O)NCCC[Te]c2ccccc2)C(=O)CCSC2=C(C)C(=O)c3ccccc3C2=O)cc1 | -58.1% (active) |
| O=P(O)(Nc1ccccc1)Nc1ccccc1 | 90.2% (inactive) |
| O=C1OCC2=C1C(c1ccccc1)c1cc3c(cc1N2)OCO3 (stereo unspecified) | -9.05% (active) |
| COC(=O)C1=CO[C@@H](C)[C@@H]2CN3CCc4c([nH]c5cc(OC)ccc45)[C@@H]3C[C@H]12 | 107% (inactive) |
| O=C(CC1(O)C(=O)N(Cc2ccccc2)c2ccc(Cl)cc21)c1ccc(C(=O)NCC2CCC3(CC2)OOC2(CCCCC2)OO3)cc1 (stereo unspecified) | 6.64% (active) |
